Here are results for 21 compounds from PubChem BioAssay (Tox21).

Several values for one entry are separate records, joined by “and”; a condition that tells them apart may be missing. Identical values can stand only once. Inconclusive results are not listed. Where a call stands in place of a potency, no number is given. Activity calls are given as the source filed them. Unless noted, the call rests on the fitted dose curve.

Estrogen receptor (Homo sapiens), sequence (P03372 whole entry, looked up): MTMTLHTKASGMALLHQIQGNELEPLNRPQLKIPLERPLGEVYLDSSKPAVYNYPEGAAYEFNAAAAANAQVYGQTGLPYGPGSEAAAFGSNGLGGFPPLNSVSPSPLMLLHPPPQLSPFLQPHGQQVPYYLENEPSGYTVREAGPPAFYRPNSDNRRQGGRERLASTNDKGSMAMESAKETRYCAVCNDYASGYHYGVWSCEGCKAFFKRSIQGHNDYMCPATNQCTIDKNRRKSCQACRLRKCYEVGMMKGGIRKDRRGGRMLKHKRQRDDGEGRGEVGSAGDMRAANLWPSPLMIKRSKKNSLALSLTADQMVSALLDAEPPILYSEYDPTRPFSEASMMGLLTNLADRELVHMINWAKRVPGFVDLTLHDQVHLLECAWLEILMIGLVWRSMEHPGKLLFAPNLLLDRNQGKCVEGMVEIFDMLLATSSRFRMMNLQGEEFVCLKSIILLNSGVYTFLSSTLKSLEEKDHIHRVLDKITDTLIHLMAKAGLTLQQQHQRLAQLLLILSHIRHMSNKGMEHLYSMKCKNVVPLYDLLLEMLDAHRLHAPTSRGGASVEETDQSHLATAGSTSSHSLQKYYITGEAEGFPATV

One assay concerns the target Estrogen receptor (Homo sapiens) (UniProt P03372). The assay can be described thus: qHTS assay to identify small molecule agonists of the estrogen receptor alpha (ER-alpha) signaling pathway (AID 743075).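 Further: HEK293 GripTite cells with ER-alpha and UAS-driven beta-lactamase reporter.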 The following applies: HEK293 ER-alpha-UAS-bla, beta-lactamase FRET ratio, 18 h; series mostly up to 70.1 µM. Background: qHTS replaces the single test concentration by a dilution series.
For the compound `C=CC(N)CCC(=O)O` (centres undefined), the Potency entry was “inactive”.

In the case of `Cc1c(N)nc([C@H](CC(N)=O)NC[C@H](N)C(N)=O)nc1C(=O)N[C@H](C(=O)N[C@H](C)[C@@H](O)[C@H](C)C(=O)N[C@H](C(=O)NCCc1nc(-c2nc(C(=O)NCCCCN=C(N)N)cs2)cs1)[C@@H](C)O)[C@@H](O[C@@H]1O[C@@H](CO)[C@@H](O)[C@H](O)[C@@H]1O[C@H]1O[C@H](CO)[C@@H](O)[C@H](OC(N)=O)[C@@H]1O)c1cnc[nH]1`, the Potency entry is “inactive”.

Turning to `CCOC(=O)COc1ccc2c(=O)cc(-c3ccccc3)oc2c1`, the Potency entry is “inactive”.

A further assay has the same target. As to the kind of experiment: qHTS assay to identify small molecule agonists of the estrogen receptor alpha (ER-alpha) signaling pathway using the BG1 cell line (AID 743079; active means well fitted activation curve with a large enough effect in the repeat runs; further: nearly all actives have a fitted effect of over 20% in size; further: potency means the concentration at half of the fitted maximal effect). As to conditions: BG1Luc4E2 cells, ERE-luciferase agonist, 22 h; series mostly up to 70.3 µM.
As to `O=C(O)/C=C/C(=O)Nc1ccc(S(=O)(=O)Nc2nccs2)cc1`, the Potency entry is “inactive”.

Regarding `O=C1CC[C@@H](C(=O)N[C@H]2C[C@@H]2c2ccccc2)N1`, the Potency entry was “inactive”.

As for `NC[C@H]1O[C@H](O[C@H]2[C@H](O)[C@@H](O[C@H]3O[C@H](CO)[C@@H](O)[C@H](N)[C@H]3O)[C@H](N)C[C@@H]2N)[C@H](N)C[C@@H]1O`, the Potency entry was “inactive”.

On to `CC(C)Cc1ccc([C@H](C)C(=O)O)cc1`, for which the Potency result is “inactive”.

For `O=P(O)(O)C(O)(Cn1ccnc1)P(=O)(O)O`, the Potency entry was “inactive”.

For `NCC(O)CC(=O)O` (centres undefined), the Potency was 16.8 µM (active).

`CCCOC(=O)c1ccc(O)cc1`: the Potency was 21.1 µM (active) and 16.1 µM (active).

In the case of `CC12CCC(C[N+](C)(CCC[N+](C)(C)C)C1)C2(C)C` (centres undefined), the Potency result is “inactive”.

Turning to `COc1ccc(/C=N/NC(=O)c2ccncc2)c(C(=O)O)c1OC`, the Potency entry was “inactive”.

In the case of `O=C1[O][Bi][O]c2ccccc21`, the Potency result was “inactive”.

With `CC(=NCc1ccccc1)c1ccccc1O`, the Potency result is “inactive”.

For the compound `C[C@H](NCCc1ccc(O)cc1)[C@H](O)c1ccc(O)cc1`, the Potency entry is “inactive”.

Turning to `CCCCCCCCCCCCCC(=O)OCC(COP(=O)([O-])OCC[N+](C)(C)C)OC(=O)CCCCCCCCCCCCC` (centres undefined), the Potency result is “inactive”.

With `CC(C)(COP(=O)(O)OP(=O)(O)OC[C@H]1O[C@@H](n2cnc3c(N)ncnc32)[C@H](O)[C@@H]1OP(=O)(O)O)C(O)C(=O)NCCC(=O)NCCS` (some centres undefined), the Potency was 26.6 µM (active).

On to `C=CC(N)CCC(=O)O` (centres undefined), for which the Potency entry is “inactive”.

Take `Cc1c(N)nc([C@H](CC(N)=O)NC[C@H](N)C(N)=O)nc1C(=O)N[C@H](C(=O)N[C@H](C)[C@@H](O)[C@H](C)C(=O)N[C@H](C(=O)NCCc1nc(-c2nc(C(=O)NCCCCN=C(N)N)cs2)cs1)[C@@H](C)O)[C@@H](O[C@@H]1O[C@@H](CO)[C@@H](O)[C@H](O)[C@@H]1O[C@H]1O[C@H](CO)[C@@H](O)[C@H](OC(N)=O)[C@@H]1O)c1cnc[nH]1`: the Potency result was “inactive”.

As for `CCOC(=O)COc1ccc2c(=O)cc(-c3ccccc3)oc2c1`, the Potency result was “inactive”.

System in a further assay: not listed separately
As to the kind of experiment: qHTS assay to identify small molecule antagonists of the estrogen receptor alpha (ER-alpha) signaling pathway using the BG1 cell line (AID 743080).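 Further: BG1 cells stimulated with 17beta-estradiol alongside compound; nearly all actives have a fitted effect of over 25% in size.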 The following applies: BG1Luc4E2 ERE-luciferase antagonist mode, luminescence; series mostly up to 70.3 µM. Summed up: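 Luciferase inhibition measured with ONE-Glo after 30 min at RT in BG1Luc4E2 cells given test compounds and 17beta-estradiol for 21.5 h at 37 C; CellTiter-Fluor viability read in the same wells beforehand.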
Take `O=C(O)/C=C/C(=O)Nc1ccc(S(=O)(=O)Nc2nccs2)cc1`: the Potency entry was “inactive”.

Take `C[C@H](O)CN(C)C`: the Potency result is “inactive”.

With `O=C1CC[C@@H](C(=O)N[C@H]2C[C@@H]2c2ccccc2)N1`, the Potency entry is “inactive”.

For `CC(C)C[C@H](NC(=O)[C@@H](COC(C)(C)C)NC(=O)[C@H](Cc1ccc(O)cc1)NC(=O)[C@H](CO)NC(=O)[C@H](Cc1c[nH]c2ccccc12)NC(=O)[C@H](Cc1cnc[nH]1)NC(=O)[C@@H]1CCC(=O)N1)C(=O)N[C@@H](CCCN=C(N)N)C(=O)N1CCC[C@H]1C(=O)NNC(N)=O`, the Potency result was “inactive”.

Take `NC[C@H]1O[C@H](O[C@H]2[C@H](O)[C@@H](O[C@H]3O[C@H](CO)[C@@H](O)[C@H](N)[C@H]3O)[C@H](N)C[C@@H]2N)[C@H](N)C[C@@H]1O`: the Potency result is “inactive”.

With `CC(C)Cc1ccc([C@H](C)C(=O)O)cc1`, the Potency entry is “inactive”.

With `O=P(O)(O)C(O)(Cn1ccnc1)P(=O)(O)O`, the Potency entry is “inactive”.

For the compound `NCC(O)CC(=O)O` (centres undefined), the Potency entry was “inactive”.

As for `CC12CCC(C[N+](C)(CCC[N+](C)(C)C)C1)C2(C)C` (centres undefined), the Potency result is “inactive”.

As to `COc1ccc(/C=N/NC(=O)c2ccncc2)c(C(=O)O)c1OC`, the Potency entry was “inactive”.

`O=C1[O][Bi][O]c2ccccc21`: the Potency result was “inactive”.

With `CC(=NCc1ccccc1)c1ccccc1O`, the Potency result was “inactive”.

Take `C[C@H](NCCc1ccc(O)cc1)[C@H](O)c1ccc(O)cc1`: the Potency result is “inactive”.

Regarding `CCCCCCCCCCCCCC(=O)OCC(COP(=O)([O-])OCC[N+](C)(C)C)OC(=O)CCCCCCCCCCCCC` (centres undefined), the Potency result is “inactive”.

`CC(C)(COP(=O)(O)OP(=O)(O)OC[C@H]1O[C@@H](n2cnc3c(N)ncnc32)[C@H](O)[C@@H]1OP(=O)(O)O)C(O)C(=O)NCCC(=O)NCCS` (some centres undefined): the Potency result is “inactive”.

Take `CC(C)(C)C(=O)OCC(=O)[C@H]1CC[C@H]2[C@@H]3CCC4=CC(=O)CC[C@]4(C)[C@H]3CC[C@]12C`: the Potency entry is “inactive”.

In the case of `C=CC(N)CCC(=O)O` (centres undefined), the Potency result was “inactive”.

`CCOC(=O)COc1ccc2c(=O)cc(-c3ccccc3)oc2c1`: the Potency result is “inactive”.

As for `NC(=O)CC[C@@H]1NC(=O)[C@H](Cc2ccccc2)NC(=O)[C@H](Cc2ccc(O)cc2)NC(=O)[C@@H](N)CSSC[C@@H](C(=O)N2CCC[C@H]2C(=O)N[C@@H](CCCN=C(N)N)C(=O)NCC(N)=O)NC(=O)[C@H](CC(N)=O)NC1=O`, the Potency entry is “inactive”.
